High-throughput results from PubChem.
Hits are enriched below; roughly 7.3% of the tested compounds scored in any of these assays.
FMDV antiviral: High Throughput Screening for Foot and Mouth Disease Virus Antivirals; FMDV antiviral cell-based qHTS; Potency, µM (series often up to 57.9 µM), actives largely listed as inhibitors; 410,000 tested, 1.2% active; AID 1159524, 2015; calls by dose curve; tested in HEK293T cells; also: read-out not given here; nearly all actives have a fitted effect of over 45% in size
Vaccinia mCherry: qHTS for Stage-Specific Inhibitors of Vaccinia Orthopoxvirus: mCherry Reporter Primary qHTS; Vaccinia virus mCherry reporter infection, fluorescence; Potency, µM (titrated, usually from 36.5 µM), hits mostly inhibitors; 310,000 tested, 0.63% active; AID 720579, 2013; calls by dose curve; tested in A549 cells; also: nearly all actives have a fitted effect of over 35% in size
HCV inhibitor: qHTS Assay for Inhibitors of Hepatitis C Virus (HCV) | 340,000 tested, 3.4% active | Potency, µM (series often up to 41.8 µM), most hits filed as inhibitors | Huh7.5.1 HCVcc-Cre infection, luciferase reporter, 44 h; active = well fitted inhibition curve with a large enough effect; inconclusive = small, poorly fitted or top-dose-only effect, or another doubt; inactive = no such curve, though single readings can be large or run the other way
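A cell-based infection assay in which seeded cells (1,000 per well) receive test compound after 4 h, are inoculated with HCVcc-Cre at approximately 0.5 moi, and are incubated 44 h before luminescence detection.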
Vaccinia Venus: qHTS for Stage-Specific Inhibitors of Vaccinia Orthopoxvirus: Venus Reporter Primary qHTS | Vaccinia virus Venus reporter expression, fluorescence | Potency, µM (highest dose often 36.5 µM), most hits filed as inhibitors | 330,000 tested, 0.46% active; calls by dose curve; tested in A549 cells; also: nearly all actives have a fitted effect of over 30% in size
HCMV inh: qHTS Assay for inhibitors of the human cytomegalovirus (HCMV) | HFF cells, HCMV-luciferase reporter, 72 h; stronger effect = lower value | activity change, negative = inhibition, % at 57.5 µM | 410,000 tested, 4.5% active; in the data active = activity change below about -60%; inconclusive = no clear call, values can overlap the other calls; inactive = above about -39%
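Two-dose cell screen: HFF monolayers treated with compounds and infected with luciferase-expressing HCMV at 1 PFU/cell, 72 h at 37C, then lysed for luciferase measurement.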
Of the large screens only hits and unclear results are named; the others gave an inactive call.

COc1ccc(N=C2NC(=O)/C(=C/c3ccco3)S2)cc1	HCMV inh -68 (no result: Vaccinia mCherry, Vaccinia Venus)
O=C(CCN1C(=O)c2ccccc2C1=O)Nc1sc2c(c1C(=O)NCC1CCCO1)CCC2 (configuration not stated)	none
COc1ccc(CNC(=O)COc2ccc(C(=O)c3ccc(F)cc3)cc2)cc1	Vaccinia mCherry inconclusive, HCV inhibitor inconclusive
CCCNC(=O)c1ccc(Cn2c(=O)c3cccn3c3cccnc32)cc1	none (no result: HCV inhibitor)
Cc1ccc(S(=O)(=O)N2CCCCC2)cc1NC(=O)c1cc2ccccc2o1	HCV inhibitor 22µM (no result: Vaccinia mCherry, Vaccinia Venus)
CN(CCc1ccccc1)C(=O)c1ccc(NC(=O)Cc2ccc(NC(=O)C3CCN(C(=O)c4ccccc4)CC3)cc2)cc1	Vaccinia mCherry inconclusive, HCMV inh -63
COc1cccc(C(=O)OCC(=O)c2ccc(S(=O)(=O)N3CCCCC3)cc2)c1OC	FMDV antiviral inconclusive, HCMV inh -99.6
Cc1ccc(-c2nnc(Nc3ccc(O)cc3)c3ccccc23)cc1S(=O)(=O)NCC1CCCO1 (configuration not stated)	Vaccinia mCherry inconclusive, HCMV inh -71 (no result: HCV inhibitor)
Cc1ccc(S(=O)(=O)NCCC2=CCCCC2)cc1C(N)=O	HCV inhibitor inconclusive, HCMV inh -75 (no result: Vaccinia mCherry, Vaccinia Venus)
COc1ccc(C(=O)/C=C/c2cn(CC(O)CN3CCCCCC3)c3ccccc23)cc1OC (configuration not stated)	Vaccinia mCherry inconclusive, HCMV inh -90.9 (no result: HCV inhibitor)
Cc1ccc(CNC(=O)c2sc3nc4c(c(C(F)(F)F)c3c2N)CCC4)cc1	none
Cc1cc(C)c(S(=O)(=O)N2CCC3(CC2)OCCN3S(=O)(=O)c2cccs2)c(C)c1	HCV inhibitor 11.2µM
COc1cc(/C=C2/SC(=Nc3ccc(O)cc3)NC2=O)ccc1O	Vaccinia mCherry 13µM, HCV inhibitor inconclusive, HCMV inh -77
CC1(C(=O)Nc2ccc3c(c2)OCO3)CCN1C(=O)Cc1ccc(-c2ccccc2)cc1 (configuration not stated)	Vaccinia mCherry inconclusive, HCMV inh -81 (no result: HCV inhibitor)
Cc1cccc(N2CCN(C(=O)c3ccc4nc[nH]c4c3)CC2)c1C	HCMV inh inconclusive
CCCOc1nc(N)c(C#N)c(-c2ccccc2F)c1C#N	HCV inhibitor 35.5µM
CN(CCc1ccccc1)C(=O)c1ccc(NC(=O)Cc2ccc(NC(=O)C3CCN(C(=O)C4CCCC4)CC3)cc2)cc1	FMDV antiviral inconclusive, Vaccinia mCherry inconclusive, Vaccinia Venus inconclusive, HCMV inh -71
Cc1ccccc1N1CC(c2nc3ccccc3n2CCC2CCCCC2)CC1=O (configuration not stated)	FMDV antiviral inconclusive, Vaccinia Venus inconclusive, HCMV inh inconclusive (no result: HCV inhibitor)
CCOC(=O)c1cccc(NC(=O)c2ncoc2-c2ccco2)c1	none (no result: HCV inhibitor)
COc1cc(C)c(CN2C[C@H](Sc3ccccn3)C[C@H]2C(=O)N(C)C)cc1C	none (no result: HCV inhibitor, HCMV inh)
COc1ccc(-c2c(C(C)=O)c(C)nc3sc4c(=N)n(N)cnc4c23)cc1	Vaccinia mCherry 7.08µM, HCV inhibitor inconclusive, Vaccinia Venus 12.6µM, HCMV inh inconclusive
COc1cccc(-c2nnc(SCC3CNC(=O)O3)n2-c2ccc(Cl)cc2)c1 (configuration not stated)	HCMV inh -100.6
COC(=O)c1[nH]c2cc(C)ccc2c1NC(=O)CN1CCOCC1	none
COc1ccc(NC(=O)CCOc2cc(C)ccc2C)cc1S(=O)(=O)N1CCCCC1	FMDV antiviral inconclusive, Vaccinia mCherry inconclusive, HCV inhibitor inconclusive, Vaccinia Venus inconclusive, HCMV inh -62
Cc1nc2ccccc2n1CCc1nc2c3ccccc3nc(SCC(=O)NCc3ccco3)n2n1	FMDV antiviral inconclusive, HCV inhibitor inconclusive, HCMV inh -62 (no result: Vaccinia mCherry, Vaccinia Venus)
Cc1ccccc1C(=O)OCC(=O)Nc1cccc(S(=O)(=O)N2CCCCC2)c1	none (no result: HCV inhibitor)
O=S(=O)(c1ccc2[nH]c3c(c2c1)CCCCC3)N1CCN(c2cccc(Cl)c2)CC1	none (no result: HCV inhibitor)
CC(C)(C)OC(=O)N1CCN(c2nc(-c3cccs3)nc3ccccc23)CC1	none (no result: FMDV antiviral, HCV inhibitor, HCMV inh)
CCCC(=O)N(Cc1cc(=O)[nH]c2ccccc12)c1ccc(C)cc1C	none (no result: Vaccinia mCherry, Vaccinia Venus)
CCCCCc1c(C)nc(Nc2ccc(F)cc2)[nH]c1=O	FMDV antiviral inconclusive, HCMV inh -70
COCc1cc(=O)[nH]c(Nc2nc(C)c3ccccc3n2)n1	HCV inhibitor inconclusive, HCMV inh -102 (no result: Vaccinia mCherry, Vaccinia Venus)
CN(CCc1ccccc1)C(=O)c1ccc(NC(=O)Cc2ccc(NC(=O)C3CCCN(C(=O)c4ccccc4)C3)cc2)cc1 (configuration not stated)	FMDV antiviral inconclusive, Vaccinia mCherry inconclusive, HCMV inh -76
S=C(NCc1ccco1)Nc1ccc(Oc2ccc(Cl)cc2)cc1	HCMV inh -60
CN(c1ncnc(N)c1[N+](=O)[O-])C1CCCCC1	HCV inhibitor inconclusive, HCMV inh -94 (no result: Vaccinia mCherry, Vaccinia Venus)
Cc1ncoc1C(=O)N1CCOc2ccc(CN3CCN(c4ccccn4)CC3)cc2C1	none (no result: HCV inhibitor, HCMV inh)
O=C(CN1CCSc2ccccc21)N1CCCCC1	none (no result: HCV inhibitor)
O=C1NC(=Nc2cccc(O)c2)S/C1=C\c1cccc([N+](=O)[O-])c1	HCMV inh -69
CCOC(=O)N1CCC(Nc2ncnc3c2cnn3-c2ccc(C)cc2C)CC1	FMDV antiviral inconclusive, Vaccinia mCherry inconclusive, HCV inhibitor 7.08µM, Vaccinia Venus inconclusive, HCMV inh -92.7
